The source made the active and inactive calls. Unless noted, the rule behind the calls is not given here.
Columns and labels:
[1] = compound effects on lung adenocarcinoma cell viability – A549, calcein-AM fluorescence, 48 h, basal, profiling panel (AID 1162); settings: higher = more signal; note: test concentration not given here
[2] = compound effects on differentiated 3T3-L1 adipocyte viability – cell-based, 3T3-L1 adipocytes, calcein-AM fluorescence, 48 h, basal, profiling panel (AID 1163); settings: 3T3-L1 adipocytes viability, higher = more signal; note: test concentration not given here
[3] = compound effects on hepatocellular carcinoma cell viability – HepG2, calcein-AM fluorescence, 48 h, basal, profiling panel (AID 1164); settings: higher = more signal; note: test concentration not given here
[4] = compound effects on multiple myeloma cell viability – MM1S, calcein-AM fluorescence, 48 h, basal, profiling panel (AID 1165); settings: higher = more signal;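 note: viability of MM1S multiple myeloma cells under basal unstimulated conditions; test concentration not given here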
[5] = calcein-AM signal in unstimulated myeloma cells – cell-based, calcein-AM fluorescence, 48 h, PK04 Diversity Set, profiling panel (AID 1166); settings: RPMI8226 myeloma viability, higher = more signal;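 note: cells grown under basal conditions without added stimulus; test concentration not given here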
[6] = JC-1 mitochondrial signal, unstimulated HepG2 cells – cell-based, JC-1 fluorescence, 24 h, 100 nL compound, profiling panel (AID 1167); settings: HepG2 mitochondrial potential, higher = more signal; note: test concentration not given here
[7] = JC-1 mitochondrial signal, unstimulated adipocytes – cell-based, JC-1 fluorescence, 3T3-L1 adipocytes, 24 h, 100 nL compound, profiling panel (AID 1168); settings: JC-1 mitochondrial fluorescence, higher = more signal, called active from +8 up or from −8 down; note: test concentration not given here
[8] = JC-1 mitochondrial signal, unstimulated myeloma cells – cell-based, JC-1 fluorescence, RPMI8226, 24 h, 100 nL compound, profiling panel (AID 1169); settings: JC-1 mitochondrial potential fluorescence, higher = more signal; note: test concentration not given here
[9] = JC-1 mitochondrial signal, unstimulated MM1S myeloma – cell-based, JC-1 fluorescence, 24 h, 100 nL compound, profiling panel (AID 1170); settings: MM1S mitochondrial potential, higher = more signal; note: test concentration not given here
[10] = resazurin metabolic signal in A549 cells – cell-based, resazurin fluorescence, 24 h, PK04 Diversity Set, profiling panel (AID 1171); settings: A549 viability, higher = more signal, called active from +8 up or from −8 down; note: test concentration not given here
[11] = resazurin metabolic signal in HepG2 cells – cell-based, resazurin fluorescence, 24 h, PK04 Diversity Set, profiling panel (AID 1172); settings: HepG2 viability, higher = more signal; note: test concentration not given here
[12] = budding yeast growth changes without added modifier – OD600, strain BY4716, 24 h, basal condition, primary screen (AID 1173); settings: S. cerevisiae BY4716 growth, OD600, 24 h; higher = more signal, called active from +8 up or from −8 down
[13] = viability profiling in MM1S myeloma cells – cell-based, resazurin fluorescence, basal, 24 h, PK04 Diversity Set, profiling panel (AID 1174); settings: higher = more signal, called active from +8 up or from −8 down; note: test concentration not given here
[14] = molecular target: Dihydroorotate dehydrogenase (quinone), mitochondrial (Plasmodium falciparum (isolate 3D7)) (UniProt Q08210); assay: inhibition of P. falciparum DHODH – biochemical, C-terminal His tag, absorbance 600 nm, primary screen (AID 1175); settings: PfDHODH enzyme, DCIP absorbance 600 nm; higher = more signal, called active from +8 up or from −8 down;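 note: recombinant parasite enzyme with a five histidine tag at its C terminus; test concentration not given here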
Chain of Dihydroorotate dehydrogenase (quinone), mitochondrial (Plasmodium falciparum (isolate 3D7)) (Q08210 whole entry, looked up): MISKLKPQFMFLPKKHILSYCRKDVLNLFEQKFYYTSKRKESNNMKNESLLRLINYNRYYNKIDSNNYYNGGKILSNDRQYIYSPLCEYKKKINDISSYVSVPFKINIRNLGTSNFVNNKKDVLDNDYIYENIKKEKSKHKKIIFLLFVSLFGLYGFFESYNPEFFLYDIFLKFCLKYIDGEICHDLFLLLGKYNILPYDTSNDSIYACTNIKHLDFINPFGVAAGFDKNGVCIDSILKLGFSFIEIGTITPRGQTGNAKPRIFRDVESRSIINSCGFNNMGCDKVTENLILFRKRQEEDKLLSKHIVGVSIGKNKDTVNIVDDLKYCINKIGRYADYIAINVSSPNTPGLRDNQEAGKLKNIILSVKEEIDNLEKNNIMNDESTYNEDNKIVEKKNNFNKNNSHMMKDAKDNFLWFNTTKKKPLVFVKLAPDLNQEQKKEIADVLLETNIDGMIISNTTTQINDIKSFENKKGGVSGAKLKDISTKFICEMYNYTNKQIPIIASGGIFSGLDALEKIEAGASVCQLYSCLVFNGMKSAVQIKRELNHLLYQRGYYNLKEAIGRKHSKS

[15] = inhibition of PAO1 biofilm formation – strain PAO1, LB-PBS medium, absorbance 600 nm, primary screen (AID 1176); note: test concentration not given here; settings: P. aeruginosa PAO1 growth/biofilm, A600, 12 h; higher = more signal
[16] = growth modulation of vineyard yeast isolate – strain RM11-1a, OD600, basal, 24 h, primary screen (AID 1177);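 note: cultures grown under basal conditions with no added stressor; test concentration not given here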; settings: S. cerevisiae RM11-1a growth, OD600, 24 h; higher = more signal, called active from +8 up or from −8 down
[17] = growth of efflux-deficient E. coli DRC39 – strain DRC39, OD650, 24 h, E. coli filamentation inducers, primary screen (AID 1178);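 note: growth measured as culture turbidity by optical density at 650 nm; test concentration not given here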; settings: E. coli DRC39 acrAB, higher = more signal, called active from +8 up or from −8 down
[18] = growth of efflux-deficient E. coli DRC39 – strain DRC39, OD650, 48 h, E. coli filamentation inducers, primary screen (AID 1179);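 note: screen aims at cell division blockers that make cells filament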; settings: E. coli DRC39 delta-acrAB growth, higher = more signal, called active from +8 up or from −8 down
[19] = viability profiling in RPMI8226 myeloma cells – cell-based, resazurin fluorescence, basal, 24 h, PK04 Diversity Set, profiling panel (AID 1180); settings: higher = more signal;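 note: RPMI8826 multiple myeloma cell line at 5000 cells per well; test concentration not given here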
[20] = molecular target: E3 ubiquitin-protein ligase XIAP (Homo sapiens) (UniProt P98170); assay: small molecules binding XIAP protein – biophysical, small-molecule microarray, fluorescence 635 nm, primary screen (AID 1181); settings: higher = more signal;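 note: score merges 667 nm emission and signal to noise over triplicate slides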
Chain of E3 ubiquitin-protein ligase XIAP (Homo sapiens) (P98170 whole entry, looked up): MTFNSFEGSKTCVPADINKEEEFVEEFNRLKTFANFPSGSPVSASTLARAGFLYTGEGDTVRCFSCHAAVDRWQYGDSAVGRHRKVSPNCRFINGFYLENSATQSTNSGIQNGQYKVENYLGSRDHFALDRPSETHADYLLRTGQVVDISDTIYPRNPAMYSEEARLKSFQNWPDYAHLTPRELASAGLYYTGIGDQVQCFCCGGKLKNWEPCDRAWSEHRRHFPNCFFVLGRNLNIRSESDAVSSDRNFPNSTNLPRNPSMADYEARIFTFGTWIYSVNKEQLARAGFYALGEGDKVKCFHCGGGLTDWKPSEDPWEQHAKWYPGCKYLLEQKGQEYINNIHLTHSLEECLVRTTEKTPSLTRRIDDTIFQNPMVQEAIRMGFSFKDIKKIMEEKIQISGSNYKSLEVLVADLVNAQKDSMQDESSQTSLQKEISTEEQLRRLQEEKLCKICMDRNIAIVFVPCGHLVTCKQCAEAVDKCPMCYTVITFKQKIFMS

Row | SMILES | z-score [1] | z-score [2] | z-score [3] | z-score [4] | z-score [5] | z-score [6] | z-score [7] | z-score [8] | z-score [9] | z-score [10] | z-score [11] | z-score [12] | z-score [13] | composite z-score [14] | z-score [15] | z-score [16] | z-score [17] | z-score [18] | z-score [19] | composite z-score [20]
1 | CC(C)[Si]1(C(C)C)OCc2cc(C3CC3)nc(-c3ccc(Oc4ccccc4)cc3)c21 | 1.25 | 0.676 | 0.468 | -0.795 | -1.94 | -2.33 | 0.138 (inactive) | -0.989 | 0.196 | 2.94 (inactive) | 0.467 | 1.64 (inactive) | 1.03 (inactive) | 0.483 (inactive) | 0.173 (inactive) | 2.12 (inactive) | 0.362 (inactive) | 0.0518 (inactive) | -0.497 | -0.299
2 | COCCOC(=O)N1C(=O)[C@@]2(c3cc(C#CC4=CCCCC4)ccc31)[C@H](c1ccccc1OCCO)N1[C@H](c3ccccc3)[C@H](c3ccccc3)OC(=O)[C@H]1[C@@H]2C(=O)NC[C@H](O)c1ccccc1 | -1.86 | 1.44 | -0.529 | -3.08 | -3.9 | 0.315 | 2.5 (inactive) | -0.817 | -1.07 | -1.59 (inactive) | -1.14 | 0.861 (inactive) | -2.19 (inactive) | -0.158 (inactive) | 1.92 (inactive) | 2.08 (inactive) | -0.609 (inactive) | -0.255 (inactive) | -3.52 | -0.0476
3 | CCCC[C@@H](O)C1=C(COc2ccccc2)C[C@H]2C(=O)N(Cc3ccccc3)C(=O)[C@H]2[C@H]1CO | 0.553 | -0.0277 | 0.913 | -0.189 | 0.0172 | 1.17 | 0.0746 (inactive) | -1.06 | -0.172 | -0.0959 (inactive) | -0.78 | -1.66 (inactive) | -0.857 (inactive) | -4.48 (inactive) | -0.508 (inactive) | 0.743 (inactive) | -0.0552 (inactive) | 0.218 (inactive) | -0.301 | -0.0118
4 | C=CCC(OC(C)=O)[C@@H]1[C@@H](N(Cc2cccc3ccccc23)C(=O)Cc2ccc(OC)cc2)c2cc(OCCCO)ccc2N1C(=O)c1ccc(-c2ccccc2)cc1 (stereo not given in full) | -0.433 | 1.12 | 0.256 | -0.47 | 0.0509 | 2.36 | 0.286 (inactive) | 0.0206 | 0.621 | 0.48 (inactive) | -0.433 | 0.376 (inactive) | 0.551 (inactive) | -0.547 (inactive) | -0.121 (inactive) | -0.352 (inactive) | 0.144 (inactive) | -0.165 (inactive) | 0.0598 | -0.224
5 | C=CCN1C(=O)[C@]2(CCS(=O)(=O)c3ccccc3)N=C(c3ccc(OCCCO)cc3)O[C@@H]2c2ccccc21 | 0.776 | 0.142 | 0.504 | -0.0236 | 0.716 | 0.452 | 1.42 (inactive) | -0.156 | 0.615 | -2.52 (inactive) | -0.735 | 0.383 (inactive) | -1.36 (inactive) | -0.756 (inactive) | 0.218 (inactive) | 0.742 (inactive) | 0.7 (inactive) | 0.916 (inactive) | -1.96 | 0.0738
6 | CCCCC[C@H]1OC[C@@]23C=C(Br)[C@@H](CC12)[C@@]1(CO1)C3=O (stereo not given in full) | 0.433 | -0.0037 | -0.424 | -2.8 | -1.5 | -1.76 | -0.498 (inactive) | -0.314 | -0.824 | -0.612 (inactive) | 0.213 | -8.43 (active) | -0.586 (inactive) | -0.23 (inactive) | 0.248 (inactive) | -0.984 (inactive) | -0.662 (inactive) | -0.666 (inactive) | -0.0702 | 0.144
7 | O=C(O)[C@@H]1C[C@@H]2C(=O)N3CCC[C@H]3C(=O)N2[C@@H]1c1ccc(O)cc1 | -0.335 | 1.13 | -0.763 | -3.42 | 0.0242 | 0.0357 | -0.184 (inactive) | -0.704 | -1.34 | -0.609 (inactive) | -0.155 | -1.8 (inactive) | -0.695 (inactive) | -1.7 (inactive) | 1.03 (inactive) | -0.113 (inactive) | 0.437 (inactive) | -0.535 (inactive) | 0.16 | 0.0721
8 | CCCC=C(CCC)[C@@H](NC(=O)C(C)(C)C)c1ccc(C(=O)OC)cc1 | -1.01 | -0.886 | -0.47 | -0.695 | -2.08 | 3.69 | -0.614 (inactive) | -0.118 | -0.459 | 0.821 (inactive) | 1.35 | 1.3 (inactive) | -0.0387 (inactive) | 0.0907 (inactive) | 0.122 (inactive) | 1.17 (inactive) | -0.187 (inactive) | 0.0571 (inactive) | -0.0244 | -0.34
9 | COc1cc2c(cc1O)C(c1ccc(CN3CCCC3)cc1)N(Cc1cc3c(cc1Br)OCO3)CC2 (stereo not given) | -0.717 | -0.564 | -0.341 | -3.17 | 0.173 | 1.21 | 0.144 (inactive) | -0.398 | -1.29 | 0.694 (inactive) | 0.686 | -0.714 (inactive) | -1.44 (inactive) | -0.296 (inactive) | -0.0218 (inactive) | -0.365 (inactive) | -1.36 (inactive) | -1.01 (inactive) | 0.174 | -0.123
